# HCMV antiviral: human cytomegalovirus inhibition. HFF cells, HCMV-luciferase reporter, 72 h; hits give low values. activity change, negative = inhibition, % at 57.5 µM. 410,000 compounds, 4.5% hits; in the data active = activity change below about -60%; inconclusive = no clear call, values can overlap the other calls; inactive = above about -39%
#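 Human foreskin fibroblasts infected with luciferase-reporter HCMV at MOI 1 PFU/cell, compounds at two doses. Luciferase measured 72 h post infection; normalized to buffer-only basal and Salinomycin (10uM) controls.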
# VACV Venus inh: vaccinia inhibition (Venus reporter) | Vaccinia virus Venus reporter expression, fluorescence | Potency, µM (highest dose often 36.5 µM), inactives show at the highest dose activity change, negative = inhibition, most hits filed as inhibitors | 330,000 compounds, 0.46% hits | AID 720580; calls by dose curve; tested in A549 cells; note: potency is the fitted concentration of half-maximal effect; nearly all actives have a fitted effect of over 30% in size
# Vaccinia mCherry: vaccinia inhibition (mCherry reporter). 310,000 compounds, 0.63% hits. Potency, µM (doses to about 36.5 µM), without a hit: top-dose activity change, negative = inhibition, usual class: inhibitors. AID 720579. Vaccinia virus mCherry reporter infection, fluorescence; calls by dose curve; tested in A549 cells; note: potency is the fitted concentration of half-maximal effect; nearly all actives have a fitted effect of over 35% in size
# FMDV inh: blocks foot and mouth disease virus | Potency, µM (doses to about 57.9 µM), for inactives: at the top dose activity change, negative = inhibition, actives largely listed as inhibitors | 410,000 compounds, 1.2% hits | FMDV antiviral cell-based qHTS | AID 1159524; calls by dose curve; tested in HEK293T cells; note: read-out not given here; potency is the fitted concentration of half-maximal effect; nearly all actives have a fitted effect of over 45% in size
# MARV entry inh: blocks Marburg virus binding to or entry into cells; Potency, µM (top dose mostly 37.8 µM), without a hit: at the top dose activity change, negative = inhibition, actives largely listed as inhibitors; 300,000 compounds, 1.8% hits; Marburg virus pseudotyped entry inhibition, cell reporter; calls by dose curve; tested in HEK293 cells; note: potency is the fitted concentration of half-maximal effect
# Lassa entry inh: blocks Lassa virus binding to or entry into cells; 300,000 compounds, 1.2% hits; Lassa virus pseudotype entry inhibition, cell reporter; Potency, µM (top dose mostly 37.9 µM), for inactives: at the top dose activity change, negative = inhibition, actives largely listed as inhibitors; calls by dose curve; tested in HEK293 cells; note: potency is the fitted concentration of half-maximal effect; nearly all actives have a fitted effect of over 50% in size
# * = called active by the depositor; i = inactive; ? = inconclusive; nt = no result shown; ! = a repeat was not active; [ ] = remark or other dose. This is a sample that favours compounds with a hit; in the whole collection about 6.5% have one here. % is set by controls: 0 for no effect and ±100 for the full control effect.
SMILES,HCMV antiviral,VACV Venus inh,Vaccinia mCherry,FMDV inh,MARV entry inh,Lassa entry inh
COc1cc2[nH]c(=O)n(CCCC(=O)NCc3ccc(Cl)cc3)c(=O)c2cc1OC,-1,2%,-17%,5%,-3%[46.1 µM],-2%[46.1 µM]
O=c1c(-c2cccs2)nc2cnc(N3CCNCC3)nc2n1C1CC1,nt,nt,nt,-16%,nt,nt
COc1ccc(N2C3=C(CC4=C2CCCC4=O)C(=O)CCC3)cc1,?,-10%,i,?,-4%,-16%
Cn1c2c(c(=O)n(C)c1=O)C(C(F)(F)F)(C(F)(F)F)N=C(c1ccc(Cl)cc1)N2,nt,?,?,2.2µM*,1µM*,2.8µM*
CCN(CC)CCNc1nc(-c2cccs2)c(CC(=O)O)s1,-87*,-12%,i,-12%,?,14%
CC(=O)N1CCc2c(sc(NC(=O)c3ccc([N+](=O)[O-])o3)c2C#N)C1,-98*,nt,nt,36%,nt,nt
CNc1ccccc1C(C)(C)c1cc(-c2cccc(Br)c2)no1,?,89%,i,?,?,?
CCOc1ccc(NC(=O)c2ccc3c(=O)n(-c4ccc(OC)cc4OC)c(=S)[nH]c3c2)cc1,-82*,nt,nt,nt,nt,nt
C[C@@H]1CC=C[C@H]2[C@H]1C(=O)N(Cc1ccccc1)[C@H]2c1ccc2ccccc2c1Br,?,?,-27%,18µM*,nt,nt
CCCCCCC(=O)Cc1cc(OC)c(OC)cc1/C=C(/C(C)=O)C(=O)OC,nt,nt,nt,nt,-11%[14.2 µM],nt
CC1CN=C(c2ccc(Cl)cc2)c2c3ccc(C(F)(F)F)cc3[n+]([O-])n21 (stereo not given),5,nt,nt,nt,nt,nt
Fc1ccc(-c2csc3ncnc(N4CCN(c5ccccc5)CC4)c23)cc1,-62*,-5%,-20%,-29%,?,?
COC(=O)c1ccc2c(=O)n(C3CCCCC3)c(SCC#N)nc2c1,?,nt,nt,-6%,0.015µM*,?
Cc1oc(-c2cccc(Br)c2)nc1CN1CCC(C(=O)NCc2ccccc2)CC1,0,-15%,-22%,-6%,nt,-3%[46.1 µM]
COc1ccc(-n2nnnc2SCC(=O)NCCc2ccccc2)cc1,6,4%,19%,0%,3%[46.1 µM],-4%[46.1 µM]
O=C1c2sc3nc4ccccc4n3c2C(=O)N1c1ccccc1Cl,-13,-14%,-19%[1.46 µM],-30%,-21%,27%
O=C(Nc1ccncc1)c1c(F)c(F)c(F)c(F)c1F,-11,?,6.3µM*,?,-1%,1%
COc1ccccc1/C=c1/[nH]c(=O)/c(=C\c2ccccc2OC)[nH]c1=O,nt,-11%,-1%,nt,nt,nt
CN(C)c1ccc(C(=C2C=CC(=[N+](C)C)C=C2)c2c(O)c(S(=O)(=O)[O-])cc3cc(S(=O)(=O)O)ccc23)cc1,nt,-11%,?,nt,nt,nt
Nc1nc(N)c2nc(CNc3ccc(C(=O)NC(CCC(=O)O)C(=O)O)cc3)cnc2n1 (stereo not given),nt,-9%,-8%,nt,0.022µM*!,?
COc1ccc(C(=O)N2c3ccc(C)cc3C(C)(c3ccccc3)CC2(C)C)cc1 (stereo not given),-71*,-10%,-13%,?,nt,-9%[46.1 µM]
c1ccc2c(C[C@@H]3CNCCN3CC3CCCCC3)cccc2c1,-63*,?,?,-17%,nt,nt
COC(=O)c1ccc(CN2C(=O)[C@@]3(CC(C)=CC[C@@H](C)O3)c3ccccc32)cc1,nt,nt,nt,nt,-29%[14.2 µM],nt
CCCNC(=S)Nc1ccccc1,-65*,-10%,i,13%,nt,nt
COC(=O)c1cc(=O)c2c(C)nc(C(Cl)(Cl)Cl)nc2[nH]1,-100*,-21%,-8%,?,28%[46.1 µM],-1%
SMILES,HCMV antiviral,VACV Venus inh,Vaccinia mCherry,FMDV inh,MARV entry inh,Lassa entry inh
COCc1c(C(=O)N2CCCCC2c2cccnc2)cnn1-c1ncc2c(n1)-c1ccccc1CCC2 (stereo not given),nt,-4%,-20%,-17%,nt,nt
Cc1ccccc1C(=O)Nc1nc(-c2nnn(-c3ccc(C(C)C)cc3)c2C)ns1,-33,-17%,-15%,-19%,nt,33%[46.1 µM]
Cc1cccc(C)c1NC(=O)c1cn(-c2ccccc2)nc1-c1ccccc1,-64*,-15%,-1%,-20%,17%,-3%
CCOc1ccc(CCNC(=O)c2ccc(CSCc3ccccc3C)o2)cc1OCC,-10,-20%,0%,0%,nt,2%[46.1 µM]
Cc1ccccc1OCc1n(CC(=O)OC2CC(C)CCC2C(C)C)c2ccccc2[n+]1C (stereo not given),-96*,11µM*,?,?,3.5µM*,?
CCOC(=O)c1cnc2cc(C(F)(F)F)ccc2c1Nc1ccc(F)cc1F,7,-4%,-12%,-44%,11%[46.1 µM],11%[46.1 µM]
CC(=O)N1CCN(c2ccc(NC(=O)c3ccc4c(c3)OCCO4)cc2Cl)CC1,-11,-12%,i,?,?,?
COc1cccc(CNC(=O)C2CCCN(S(=O)(=O)N(C)c3ccc(F)cc3)C2)c1OC (stereo not given),-71*,-26%,-12%,22µM*,nt,-17%[46.1 µM]
Cc1ccc2nc(NC(=O)COC(=O)c3ccccn3)sc2c1,19,2%,0%,68%,9%[46.1 µM],?
Cn1c(=O)c2c(nc(NCCO)n2CCCc2ccccc2)n(C)c1=O,-3,nt,nt,?,nt,nt
O=C(C1CCC1)N1CCc2cc(S(=O)(=O)Nc3ccc4c(c3)OCO4)ccc21,-72*,?,?,-15%,?,-25%
COc1ccc(CN2C(=O)C(n3c(C)ccc3C)c3cc(F)ccc32)cc1 (stereo not given),-22,nt,nt,nt,nt,nt
CCOc1cc(/C=N/NC(=O)c2ccc(O)cc2)ccc1Oc1nc(Cl)ncc1F,-71*,nt,nt,-25%,nt,nt
Cc1[nH]c2ccccc2c1/C=N/Nc1nc2ccccc2[nH]1,-98*,-19%[7.34 µM],?,0%,?,?
COc1cccc(-c2nc(N3CCN(C)CC3)c3ccccc3n2)c1O,129,?,10µM*,8%,?,?
O=C1c2ccccc2CCC1CNCCc1ccc(O)cc1 (stereo not given),nt,-12%,i,-7%,nt,nt
Cc1ccccc1OCC(=O)Nc1cccc(C(=O)OCc2cc(=O)n3c(C)csc3n2)c1,-89*,-20%,-14%,-23%,nt,14%[46.1 µM]
COc1ccc(N2CCN(C(=S)Nc3ccccc3)CC2)cc1,-15,-7%,-18%,16%,?,?
CN(CC(=O)Nc1ccccc1-c1ccccc1)Cc1ccccc1Cl,?,-6%,-1%,-23%,11µM*,-8%
COc1ccc(CNS(=O)(=O)c2ccc3c(c2)CCN3C(=O)C2CC2)cc1,-62*,-10%,i,-30%,1%,-17%
O=c1[nH]c2c(-c3nc(-c4ccc(F)cc4)cs3)c(O)cn2c2ccc(Br)cc12,nt,-5%,-13%,nt,nt,nt

# Source: PubChem (National Center for Advancing Translational Sciences (NCATS))
